Values without a mark were called inactive. How the calls were made is not given here. Where a SMILES comes first, the peptide text is derived from it. [ ]: non-standard residue; d: D form. The star is where a group is joined. ξ: configuration not given here. Cbz = O=C(OCc1ccccc1)*; ξK = NCCCCC(N)C(=O)O
Target: Pantothenate synthetase (Mycobacterium tuberculosis (strain ATCC 25618 / H37Rv)) (UniProt P9WIL5)
Assay: Coupled enzyme confirmation of inhibitors against recombinant Mtb PanC (AID 375);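 further: 0% = full reaction with vehicle and 100% = no enzyme background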
Settings: coupled enzyme assay; at 10 µM, active compounds read high

Sequence of Pantothenate synthetase (Mycobacterium tuberculosis (strain ATCC 25618 / H37Rv)) (P9WIL5 whole entry, looked up): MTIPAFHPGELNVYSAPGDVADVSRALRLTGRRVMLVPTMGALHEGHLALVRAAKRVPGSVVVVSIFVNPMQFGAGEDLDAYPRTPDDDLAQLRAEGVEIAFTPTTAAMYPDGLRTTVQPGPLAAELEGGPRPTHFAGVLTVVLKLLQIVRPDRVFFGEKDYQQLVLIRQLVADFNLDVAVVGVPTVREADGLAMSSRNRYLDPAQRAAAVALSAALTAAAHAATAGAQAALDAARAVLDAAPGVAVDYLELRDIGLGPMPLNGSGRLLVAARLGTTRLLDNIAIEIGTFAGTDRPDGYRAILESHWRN

| SMILES | inhibition [%] |
| --- | --- |
| O=c1cc(-c2ccc(Cl)cc2)[nH][nH]1 | 1 |
| FC(F)(F)c1cccc(N2CCN(c3nnnn3-c3ccccc3)CC2)c1 | 0 |
| Cc1c(C=NCCOCc2ccccc2)cnn1C | 0 |
| COc1ccc(C2CC(C(F)(F)F)n3ncc(C(=O)NCc4cccnc4)c3N2)cc1OC (stereo not given) | 0 |
| CCOC(=O)N1CCN(c2cc(=O)n(-c3ccc(OCC)cc3)c(=O)[nH]2)CC1 | 5 |
| CCOc1ccc(OCC)c(NC(=O)C2CCN(c3ncccn3)CC2)c1 | 0 |
| c1ccc(-c2csc(N3CCCCCC3)n2)cc1 | 4 |
| CCn1c(C(=O)OC)cc2c1ccn2-c1ccc(F)cc1 | 0 |
| CCOc1ccccc1C1N(c2ccc(F)cc2)C(=O)C2CCCN21 (stereo not given) | 2 |
| CCOC(=O)C(CC)n1nc(C)n2c(cc3sccc32)c1=O (stereo not given) | 4 |
| O=C(Nc1cccc2ccccc12)c1cnccn1 | 0 |
| COC(=O)C1(C)NC(c2ccco2)C2C(=O)N(c3ccc(C)cc3)C(=O)C21 (stereo not given) | 4 |
| COC(=O)c1ccccc1S(=O)(=O)N(Cc1cc2cc3c(cc2[nH]c1=O)OCO3)C1CCCCC1 | 1 |
| Nc1nc(-c2ccc(Cl)cc2)nn1C(=O)c1cccnc1 | 0 |
| CCOC(=O)c1ccccc1NC(=O)c1cc2sccc2n1C | 2 |
| CS(=O)(=O)N1CCCC(C(=O)NCCCN2CCC(Cc3ccccc3)CC2)C1 (stereo not given) | 0 |
| N=c1c(C(=O)NCc2ccccc2)cc2c(=O)n3ccccc3nc2n1Cc1ccco1 | 0 |
| CCN(CC)C(=O)c1sc2nc(-c3cccs3)cc(-c3cccs3)c2c1N | 0 |
| CC(C)(C)NC(=O)Nc1ccccc1C(N)=O | 5 |
| O=C(O)c1cccc(NC(=O)C2C3C=CC(C3)C2C(=O)OCC(F)(F)C(F)F)c1 (stereo not given) | 5 |

| SMILES | inhibition [%] |
| --- | --- |
| O=C(Nc1ccccc1C(=O)O)c1cccc(NC(=O)c2ccc(Br)o2)c1 | 0 |
| COC(=O)CSC1=C(C#N)C(c2ccccc2)CC(=O)N1 (stereo not given) | 0 |
| Cc1ccc(C)c(-n2c(CNC(=O)c3ccco3)nnc2SCC(=O)Nc2nnc(C)s2)c1 | 0 |
| O=S(=O)(c1ccc(N2CCN(c3ccc(F)cc3)CC2)cc1)N1CCCC1 | 0 |
| CC(=O)NS(=O)(=O)c1ccc(N)cc1 | 2 |
| COC(=O)CSc1nc2sc3c(c2c(=O)n1C1CCCCC1)CCN(C)C3 | 0 |
| CCN(CC)C(=O)C1CCCc2c1[nH]c1ccc(Cl)cc21 (stereo not given) | 0 |
| CC(=O)O[C@]1(C(C)=O)CC[C@H]2[C@@H]3C=C(Cl)C4=CC(=O)CC[C@]4(C)[C@H]3CC[C@@]21C | 0 |
| CCOC(=O)COc1ccc(S(=O)(=O)Nc2ccc3c(c2)OCO3)cc1 | 2 |
| CCCCOc1ccc(OCCCN2CCOCC2)cc1 | 2 |
| COc1ccc(CCNC(=O)CSc2nnnn2-c2ccccc2OC)cc1OC | 5 |
| Cc1cc(C)nc(SCC(=O)Nc2ncc3c(n2)CCCC3=O)n1 | 0 |
| CCOc1ccccc1-c1nc(-c2ccc(C)nc2OC)no1 | 3 |
| COC(=O)C(CCCCNC(=O)OCc1ccccc1)NC(=O)CN (stereo not given) (H-Gly-[ξK](Cbz)-OMe) | 0 |
| O=C(COc1ccccc1)Nc1ccc(-c2nnc(-c3ccco3)o2)cc1 | 2 |
| CC1(C)Cc2noc(N)c2C(C)(C)N1OC(=O)c1ccccc1 | 0 |
| CCOC(=O)N1CCN(C(=O)CSc2cc(C)nc3c(-c4ccccc4OC)c(C)nn23)CC1 | 0 |
| CCC(C)NC(=O)C1(C)CCC(=O)N1Cc1ccccc1OC (stereo not given) | 10 |
| O=S(=O)(c1cccc(S(=O)(=O)N2CCC(N3CCCCC3)CC2)c1)N1CCOCC1 | 0 |
| COc1cccc(Cn2c(Oc3ccccc3)nc3c2c(=O)n(C)c(=O)n3C)c1 | 0 |
